# Data reported in article PMC7862700, “An all-to-all approach to the identification of sequence-specific readers for epigenetic DNA modifications on cytosine”.
# What was measured:
# Experiment in all cases: DAPPL (digital affinity profiling via proximity ligation, sequencing); 10 mM Tris-HCl pH 7.5, 50 mM NaCl, 1 mM DTT, 4% glycerol, room temperature, 30 min; GST-TFs on glutathione beads, 16-mer random dsDNA library, 0.1% formaldehyde crosslink after washing; high values mean tight binding
# FLI1 = molecular target: T1, FLI1 (Homo sapiens, UniProt Q01543 1-452); details: protein: recombinant; tags: N-terminal GST; dsDNA, one strand shown
# T1 sequence: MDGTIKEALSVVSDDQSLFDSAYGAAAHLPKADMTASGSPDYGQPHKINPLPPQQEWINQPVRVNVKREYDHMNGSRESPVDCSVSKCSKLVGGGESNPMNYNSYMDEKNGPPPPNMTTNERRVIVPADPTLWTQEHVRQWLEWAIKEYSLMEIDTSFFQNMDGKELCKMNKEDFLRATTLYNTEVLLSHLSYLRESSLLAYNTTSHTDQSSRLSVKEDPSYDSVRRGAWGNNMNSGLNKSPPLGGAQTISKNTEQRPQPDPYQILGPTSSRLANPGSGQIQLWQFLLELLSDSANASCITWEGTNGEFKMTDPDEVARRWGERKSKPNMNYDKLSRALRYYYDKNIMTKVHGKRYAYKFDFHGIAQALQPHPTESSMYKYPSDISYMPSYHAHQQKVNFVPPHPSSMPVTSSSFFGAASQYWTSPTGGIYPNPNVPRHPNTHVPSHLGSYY
# Summary of the method: (§1)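 Binding signal is each hexamer's read frequency for a factor divided by its frequency in the tag-only sample. The factors were GST-fused human transcription factors from yeast, captured on glutathione beads, DNA-barcoded and pooled with that sample. Pools were incubated with 200 nmole of a random double-stranded 16-mer DNA library in Tris/NaCl/DTT/glycerol buffer at room temperature for 30 min, then washed, crosslinked with 0.1% formaldehyde, proximity-ligated with BsaI/T4 ligase (1 h, 37 °C), PCR-amplified and sequenced on an Illumina NextSeq500.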
# ELK1 = molecular target: T2, ELK1 (Homo sapiens, UniProt P19419 1-428); details: protein: recombinant; tags: N-terminal GST; dsDNA, one strand shown
# T2 sequence: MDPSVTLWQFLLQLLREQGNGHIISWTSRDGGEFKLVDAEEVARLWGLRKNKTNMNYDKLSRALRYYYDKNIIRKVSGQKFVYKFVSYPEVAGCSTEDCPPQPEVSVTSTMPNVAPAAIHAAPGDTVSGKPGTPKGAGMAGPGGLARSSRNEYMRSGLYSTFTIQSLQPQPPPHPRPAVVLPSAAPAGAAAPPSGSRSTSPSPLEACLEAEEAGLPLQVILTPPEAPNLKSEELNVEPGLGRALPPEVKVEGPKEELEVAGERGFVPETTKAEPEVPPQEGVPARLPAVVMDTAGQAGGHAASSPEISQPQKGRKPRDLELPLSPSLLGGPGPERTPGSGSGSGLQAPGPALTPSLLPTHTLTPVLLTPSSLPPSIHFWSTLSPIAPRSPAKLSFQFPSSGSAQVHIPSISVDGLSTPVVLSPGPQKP
# Summary of the method: as §1
# GABPA = molecular target: T3, GABPA (Homo sapiens, UniProt Q06546 1-454); details: protein: recombinant; tags: N-terminal GST; dsDNA, one strand shown
# T3 sequence: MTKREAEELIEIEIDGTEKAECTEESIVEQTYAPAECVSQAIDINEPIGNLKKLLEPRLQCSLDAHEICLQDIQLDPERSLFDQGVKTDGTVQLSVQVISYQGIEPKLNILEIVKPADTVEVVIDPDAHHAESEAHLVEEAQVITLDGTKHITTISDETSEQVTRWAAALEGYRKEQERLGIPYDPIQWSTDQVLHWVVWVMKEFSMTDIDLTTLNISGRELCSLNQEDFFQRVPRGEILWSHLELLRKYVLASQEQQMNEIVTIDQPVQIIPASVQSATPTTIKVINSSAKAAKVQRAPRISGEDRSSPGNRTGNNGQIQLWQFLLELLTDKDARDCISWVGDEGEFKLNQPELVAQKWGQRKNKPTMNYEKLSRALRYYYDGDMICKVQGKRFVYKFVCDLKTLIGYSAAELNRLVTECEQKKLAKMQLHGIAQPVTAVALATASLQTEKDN
# Summary of the method: as §1
# ERG = molecular target: T4, ERG (Homo sapiens, UniProt P11308 1-479); details: protein: recombinant; tags: N-terminal GST; dsDNA, one strand shown
# T4 sequence: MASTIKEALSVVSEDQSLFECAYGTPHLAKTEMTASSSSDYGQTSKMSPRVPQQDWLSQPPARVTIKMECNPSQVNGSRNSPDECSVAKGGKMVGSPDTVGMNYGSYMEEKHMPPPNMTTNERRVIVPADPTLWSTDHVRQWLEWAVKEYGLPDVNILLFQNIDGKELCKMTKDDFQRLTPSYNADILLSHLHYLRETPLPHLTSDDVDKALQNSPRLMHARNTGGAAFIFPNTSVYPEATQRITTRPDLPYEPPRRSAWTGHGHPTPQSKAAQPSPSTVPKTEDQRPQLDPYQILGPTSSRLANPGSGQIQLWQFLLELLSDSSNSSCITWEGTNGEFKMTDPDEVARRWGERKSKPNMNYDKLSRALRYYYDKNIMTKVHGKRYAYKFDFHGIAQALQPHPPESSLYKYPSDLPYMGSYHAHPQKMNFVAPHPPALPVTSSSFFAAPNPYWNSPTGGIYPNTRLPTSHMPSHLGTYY
# Summary of the method: as §1
# ELF1 = ELF1 (Homo sapiens, UniProt P32519 1-619); details: protein: recombinant; tags: N-terminal GST; dsDNA, one strand shown
# Chain of ELF1 (P32519 whole entry): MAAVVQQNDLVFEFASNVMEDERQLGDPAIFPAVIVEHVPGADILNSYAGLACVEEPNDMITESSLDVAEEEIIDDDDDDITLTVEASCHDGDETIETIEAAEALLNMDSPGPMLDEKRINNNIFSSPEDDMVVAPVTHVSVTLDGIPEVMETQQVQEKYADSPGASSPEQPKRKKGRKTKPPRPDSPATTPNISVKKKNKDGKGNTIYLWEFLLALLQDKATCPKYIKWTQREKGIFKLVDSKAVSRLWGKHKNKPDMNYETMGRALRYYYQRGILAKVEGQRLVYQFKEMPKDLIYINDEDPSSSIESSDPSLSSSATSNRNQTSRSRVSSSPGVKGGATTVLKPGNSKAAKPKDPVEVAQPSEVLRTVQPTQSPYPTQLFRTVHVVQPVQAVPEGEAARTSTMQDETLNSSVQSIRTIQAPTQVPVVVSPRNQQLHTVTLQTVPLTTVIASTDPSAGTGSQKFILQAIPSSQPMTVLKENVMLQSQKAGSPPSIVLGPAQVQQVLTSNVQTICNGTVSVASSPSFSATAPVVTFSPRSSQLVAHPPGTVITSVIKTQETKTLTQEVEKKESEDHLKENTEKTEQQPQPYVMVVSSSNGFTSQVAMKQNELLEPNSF
# Summary of the method: as §1
# EHF = molecular target: T5, EHF (Homo sapiens, UniProt Q9NZC4 1-300); details: protein: recombinant; tags: N-terminal GST; dsDNA, one strand shown
# T5 sequence: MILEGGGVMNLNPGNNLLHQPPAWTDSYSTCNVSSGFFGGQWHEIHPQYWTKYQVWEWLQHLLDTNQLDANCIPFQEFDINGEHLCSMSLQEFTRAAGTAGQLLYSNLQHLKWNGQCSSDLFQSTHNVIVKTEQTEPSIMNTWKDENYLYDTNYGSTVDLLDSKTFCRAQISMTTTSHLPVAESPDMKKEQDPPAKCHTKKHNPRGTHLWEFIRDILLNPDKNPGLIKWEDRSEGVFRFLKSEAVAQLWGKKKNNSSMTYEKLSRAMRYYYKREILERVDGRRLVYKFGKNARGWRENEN
# Summary of the method: as §1
# SPI1 = SPI1 (Homo sapiens, UniProt P17947 1-270); details: protein: recombinant; tags: N-terminal GST; dsDNA, one strand shown
# Summary of the method: as §1
# SPIB = SPIB (Homo sapiens, UniProt Q01892 1-262); details: protein: recombinant; tags: N-terminal GST; dsDNA, one strand shown
# Chain of SPIB (Q01892 whole entry): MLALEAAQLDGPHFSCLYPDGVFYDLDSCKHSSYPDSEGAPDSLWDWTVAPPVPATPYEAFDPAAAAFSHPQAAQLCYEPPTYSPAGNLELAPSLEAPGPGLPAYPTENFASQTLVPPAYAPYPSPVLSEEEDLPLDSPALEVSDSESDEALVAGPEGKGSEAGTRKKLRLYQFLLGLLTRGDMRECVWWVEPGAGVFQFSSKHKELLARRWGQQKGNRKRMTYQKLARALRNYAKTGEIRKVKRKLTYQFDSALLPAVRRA
# Summary of the method: as §1
# ELK3 = molecular target: T6, ELK3 (Homo sapiens, UniProt P41970 1-407); details: protein: recombinant; tags: N-terminal GST; dsDNA, one strand shown
# T6 sequence: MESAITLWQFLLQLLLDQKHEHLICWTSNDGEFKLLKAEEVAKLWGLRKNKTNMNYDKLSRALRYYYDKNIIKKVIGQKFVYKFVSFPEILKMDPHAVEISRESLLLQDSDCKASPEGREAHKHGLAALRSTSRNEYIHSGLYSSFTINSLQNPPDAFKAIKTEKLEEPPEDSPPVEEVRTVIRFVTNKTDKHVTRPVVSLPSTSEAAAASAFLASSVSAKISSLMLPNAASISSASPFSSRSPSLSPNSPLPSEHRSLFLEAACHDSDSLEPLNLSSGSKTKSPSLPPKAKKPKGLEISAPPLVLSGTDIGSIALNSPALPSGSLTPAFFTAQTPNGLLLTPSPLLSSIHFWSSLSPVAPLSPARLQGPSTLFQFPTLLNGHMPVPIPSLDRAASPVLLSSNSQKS
# Summary of the method: as §1
# FEV = molecular target: T7, FEV (Homo sapiens, UniProt Q99581 1-238); details: protein: recombinant; tags: N-terminal GST; dsDNA, one strand shown
# T7 sequence: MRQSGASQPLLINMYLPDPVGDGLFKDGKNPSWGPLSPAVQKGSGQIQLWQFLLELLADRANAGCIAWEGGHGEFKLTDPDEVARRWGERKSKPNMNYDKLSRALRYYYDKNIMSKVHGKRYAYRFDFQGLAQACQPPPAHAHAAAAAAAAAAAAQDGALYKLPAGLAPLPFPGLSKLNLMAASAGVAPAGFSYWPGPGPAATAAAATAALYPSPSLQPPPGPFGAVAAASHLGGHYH
# Summary of the method: as §1
# ETV5 = ETV5 (Homo sapiens, UniProt P41161 1-510); details: protein: recombinant; tags: N-terminal GST; dsDNA, one strand shown
# Chain of ETV5 (P41161 whole entry): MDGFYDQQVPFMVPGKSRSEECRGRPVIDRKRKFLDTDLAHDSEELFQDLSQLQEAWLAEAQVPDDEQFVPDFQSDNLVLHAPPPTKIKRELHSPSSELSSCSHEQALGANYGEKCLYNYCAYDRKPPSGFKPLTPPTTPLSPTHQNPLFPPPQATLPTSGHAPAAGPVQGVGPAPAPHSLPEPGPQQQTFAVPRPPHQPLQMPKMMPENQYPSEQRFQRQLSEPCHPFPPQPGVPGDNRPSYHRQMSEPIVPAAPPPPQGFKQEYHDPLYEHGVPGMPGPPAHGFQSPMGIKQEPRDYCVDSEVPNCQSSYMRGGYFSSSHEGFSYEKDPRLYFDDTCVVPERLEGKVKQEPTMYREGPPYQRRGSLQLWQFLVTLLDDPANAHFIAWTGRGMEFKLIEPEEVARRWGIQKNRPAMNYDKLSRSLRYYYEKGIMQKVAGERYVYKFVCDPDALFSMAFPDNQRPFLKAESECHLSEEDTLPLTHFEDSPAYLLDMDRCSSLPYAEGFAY
# Summary of the method: as §1
# HSF1 = HSF1 (Homo sapiens, UniProt Q00613 1-529); details: protein: recombinant; tags: N-terminal GST; chain copies: 3; dsDNA, one strand shown
# Chain of HSF1 (Q00613 whole entry): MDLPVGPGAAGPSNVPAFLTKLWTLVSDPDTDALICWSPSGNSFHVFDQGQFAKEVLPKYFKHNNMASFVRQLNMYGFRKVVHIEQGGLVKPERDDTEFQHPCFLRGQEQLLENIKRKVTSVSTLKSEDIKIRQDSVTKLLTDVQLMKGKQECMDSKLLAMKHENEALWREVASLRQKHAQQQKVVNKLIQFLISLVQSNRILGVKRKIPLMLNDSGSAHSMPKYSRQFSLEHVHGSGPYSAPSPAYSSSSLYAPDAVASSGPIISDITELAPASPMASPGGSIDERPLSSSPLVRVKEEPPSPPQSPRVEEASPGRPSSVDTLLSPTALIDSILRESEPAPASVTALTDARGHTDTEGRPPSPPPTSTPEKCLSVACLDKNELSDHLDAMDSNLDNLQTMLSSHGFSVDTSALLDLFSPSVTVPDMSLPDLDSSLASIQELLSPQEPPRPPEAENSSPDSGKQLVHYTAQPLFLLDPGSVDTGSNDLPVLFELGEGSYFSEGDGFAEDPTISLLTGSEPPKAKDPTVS
# Summary of the method: as §1
# SPIC = molecular target: T8, SPIC (Homo sapiens, UniProt Q8N5J4 1-248); details: protein: recombinant; tags: N-terminal GST; dsDNA, one strand shown
# T8 sequence: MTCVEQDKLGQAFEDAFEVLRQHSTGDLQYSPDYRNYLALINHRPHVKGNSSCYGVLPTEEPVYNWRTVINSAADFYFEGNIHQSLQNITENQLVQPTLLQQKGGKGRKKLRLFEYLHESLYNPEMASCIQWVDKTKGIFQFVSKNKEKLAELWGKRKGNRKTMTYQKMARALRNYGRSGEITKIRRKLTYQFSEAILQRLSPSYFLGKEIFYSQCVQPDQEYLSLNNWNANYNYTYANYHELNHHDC
# Summary of the method: as §1
# ELF4 = ELF4 (Homo sapiens, UniProt Q99607 1-663); details: protein: recombinant; tags: N-terminal GST; dsDNA, one strand shown
# Chain of ELF4 (Q99607 whole entry): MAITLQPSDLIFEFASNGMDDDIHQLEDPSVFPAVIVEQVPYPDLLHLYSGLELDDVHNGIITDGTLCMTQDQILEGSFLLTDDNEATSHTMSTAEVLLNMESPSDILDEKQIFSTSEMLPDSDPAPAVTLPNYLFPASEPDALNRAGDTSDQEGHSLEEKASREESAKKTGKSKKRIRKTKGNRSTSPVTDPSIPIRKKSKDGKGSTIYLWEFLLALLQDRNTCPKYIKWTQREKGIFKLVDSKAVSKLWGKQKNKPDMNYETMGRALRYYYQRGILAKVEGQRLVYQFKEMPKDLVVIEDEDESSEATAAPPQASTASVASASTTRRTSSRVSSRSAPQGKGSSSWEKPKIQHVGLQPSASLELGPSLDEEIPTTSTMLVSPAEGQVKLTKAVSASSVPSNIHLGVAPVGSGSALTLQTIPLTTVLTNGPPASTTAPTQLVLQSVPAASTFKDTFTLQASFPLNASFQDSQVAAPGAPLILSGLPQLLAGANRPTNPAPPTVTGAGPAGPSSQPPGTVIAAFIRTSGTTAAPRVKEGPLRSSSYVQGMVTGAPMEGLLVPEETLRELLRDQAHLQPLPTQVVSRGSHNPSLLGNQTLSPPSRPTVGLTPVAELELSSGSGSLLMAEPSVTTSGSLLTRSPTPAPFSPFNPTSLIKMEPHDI
# Summary of the method: as §1
# ELK4 = molecular target: T9, ELK4 (Homo sapiens, UniProt P28324-2 1-405); details: protein: recombinant; tags: N-terminal GST; dsDNA, one strand shown
# T9 sequence: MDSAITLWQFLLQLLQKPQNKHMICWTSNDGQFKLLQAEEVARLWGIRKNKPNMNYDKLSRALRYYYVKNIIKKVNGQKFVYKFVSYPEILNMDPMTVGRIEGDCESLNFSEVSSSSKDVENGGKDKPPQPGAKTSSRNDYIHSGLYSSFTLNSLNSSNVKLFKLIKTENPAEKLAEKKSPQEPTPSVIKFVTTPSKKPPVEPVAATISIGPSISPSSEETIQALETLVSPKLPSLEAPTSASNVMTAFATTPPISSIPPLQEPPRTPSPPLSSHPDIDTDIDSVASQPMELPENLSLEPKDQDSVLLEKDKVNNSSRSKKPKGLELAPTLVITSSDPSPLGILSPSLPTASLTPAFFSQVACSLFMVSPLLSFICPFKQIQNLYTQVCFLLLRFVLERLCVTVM
# Summary of the method: as §1
# ETV2 = molecular target: T10, ETV2 (Homo sapiens, UniProt O00321 1-342); details: protein: recombinant; tags: N-terminal GST; dsDNA, one strand shown
# T10 sequence: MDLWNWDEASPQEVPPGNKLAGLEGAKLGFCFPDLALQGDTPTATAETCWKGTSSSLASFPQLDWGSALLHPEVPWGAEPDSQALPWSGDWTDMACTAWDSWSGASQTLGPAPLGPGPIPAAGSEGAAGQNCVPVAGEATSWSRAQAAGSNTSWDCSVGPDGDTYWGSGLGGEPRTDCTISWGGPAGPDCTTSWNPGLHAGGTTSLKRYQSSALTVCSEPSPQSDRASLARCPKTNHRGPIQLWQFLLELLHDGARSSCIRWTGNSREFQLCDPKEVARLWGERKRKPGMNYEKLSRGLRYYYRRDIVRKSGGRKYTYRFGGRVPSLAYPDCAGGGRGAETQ
# Summary of the method: as §1
# ELF3 = molecular target: T11, ELF3 (Homo sapiens, UniProt P78545 1-371); details: protein: recombinant; tags: N-terminal GST; dsDNA, one strand shown
# T11 sequence: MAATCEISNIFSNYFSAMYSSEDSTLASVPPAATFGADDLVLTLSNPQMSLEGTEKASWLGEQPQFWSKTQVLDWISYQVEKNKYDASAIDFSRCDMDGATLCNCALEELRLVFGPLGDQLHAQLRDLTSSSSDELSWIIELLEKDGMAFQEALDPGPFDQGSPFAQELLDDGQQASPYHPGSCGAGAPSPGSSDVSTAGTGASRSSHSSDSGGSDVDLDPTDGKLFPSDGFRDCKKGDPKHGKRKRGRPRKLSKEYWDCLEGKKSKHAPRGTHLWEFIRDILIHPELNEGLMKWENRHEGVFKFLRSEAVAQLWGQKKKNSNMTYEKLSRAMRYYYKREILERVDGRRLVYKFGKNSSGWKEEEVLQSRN
# Summary of the method: as §1
# CRX = CRX (Homo sapiens, UniProt O43186 1-299); details: protein: recombinant; tags: N-terminal GST; dsDNA, one strand shown
# Chain of CRX (O43186 whole entry): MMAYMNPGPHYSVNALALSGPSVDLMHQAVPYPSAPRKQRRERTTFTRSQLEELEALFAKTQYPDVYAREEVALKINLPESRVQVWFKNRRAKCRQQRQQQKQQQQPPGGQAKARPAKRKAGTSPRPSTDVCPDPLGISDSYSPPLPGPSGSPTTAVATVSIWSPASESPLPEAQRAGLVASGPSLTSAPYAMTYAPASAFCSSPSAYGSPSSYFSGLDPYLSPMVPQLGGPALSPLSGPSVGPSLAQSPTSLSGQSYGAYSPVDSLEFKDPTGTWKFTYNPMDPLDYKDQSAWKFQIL
# Summary of the method: as §1
# ETV1 = ETV1 (Homo sapiens, UniProt P50549 1-477); details: protein: recombinant; tags: N-terminal GST; dsDNA, one strand shown
# Chain of ETV1 (P50549 whole entry): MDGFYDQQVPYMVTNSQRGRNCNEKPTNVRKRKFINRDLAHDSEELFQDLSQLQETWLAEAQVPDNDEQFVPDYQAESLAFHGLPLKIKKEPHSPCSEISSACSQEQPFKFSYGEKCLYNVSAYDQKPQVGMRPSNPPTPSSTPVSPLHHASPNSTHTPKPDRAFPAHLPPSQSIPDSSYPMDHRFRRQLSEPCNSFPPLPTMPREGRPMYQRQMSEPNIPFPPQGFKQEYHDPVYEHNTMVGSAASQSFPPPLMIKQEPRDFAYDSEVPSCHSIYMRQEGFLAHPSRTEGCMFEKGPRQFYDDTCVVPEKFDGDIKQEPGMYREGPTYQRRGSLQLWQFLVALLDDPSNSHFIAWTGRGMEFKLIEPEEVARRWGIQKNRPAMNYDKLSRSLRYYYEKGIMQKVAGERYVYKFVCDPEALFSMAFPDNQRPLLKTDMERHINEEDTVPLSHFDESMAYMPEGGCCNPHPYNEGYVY
# Summary of the method: as §1
sequence,measurement,setting,value
TGACTC,binding signal,FLI1,"1.49 fold enrichment (6-mer frequency, TF over GST control)"
same,binding signal,ELK1,"1.39 fold enrichment (6-mer frequency, TF over GST control)"
same,binding signal,GABPA,"1.4 fold enrichment (6-mer frequency, TF over GST control)"
same,binding signal,ERG,"1.39 fold enrichment (6-mer frequency, TF over GST control)"
same,binding signal,ELF1,"1.36 fold enrichment (6-mer frequency, TF over GST control)"
same,binding signal,EHF,"1.27 fold enrichment (6-mer frequency, TF over GST control)"
same,binding signal,SPI1,"1.27 fold enrichment (6-mer frequency, TF over GST control)"
same,binding signal,SPIB,"1.42 fold enrichment (6-mer frequency, TF over GST control)"
same,binding signal,ELK3,"1.41 fold enrichment (6-mer frequency, TF over GST control)"
same,binding signal,FEV,"1.36 fold enrichment (6-mer frequency, TF over GST control)"
same,binding signal,ETV5,"1.24 fold enrichment (6-mer frequency, TF over GST control)"
same,binding signal,HSF1,"1.1 fold enrichment (6-mer frequency, TF over GST control)"
same,binding signal,SPIC,"1.48 fold enrichment (6-mer frequency, TF over GST control)"
same,binding signal,ELF4,"1.35 fold enrichment (6-mer frequency, TF over GST control)"
same,binding signal,ELK4,"1.31 fold enrichment (6-mer frequency, TF over GST control)"
same,binding signal,ETV2,"1.31 fold enrichment (6-mer frequency, TF over GST control)"
same,binding signal,ELF3,"1.36 fold enrichment (6-mer frequency, TF over GST control)"
same,binding signal,CRX,"1.07 fold enrichment (6-mer frequency, TF over GST control)"
same,binding signal,ETV1,"1.33 fold enrichment (6-mer frequency, TF over GST control)"
